In PubChem BioAssay (NCI):
About 79,000 compounds went through this panel and 15% of them were active in at least one assay; those are over-represented in the sample as a whole. Values without a mark were called inactive. Active and inactive are the calls of the source. Cut-off read from the data, not from the text of the source: active = growth inhibition above about 70%; inactive = the rest.

Test: NCI Yeast Anticancer Drug Screen. Data for the mgt1 strain (AID 153)
Conditions: S. cerevisiae mgt1 mutant growth inhibition, active compounds read high
Description: Growth inhibition of yeast strains with defined genetic alterations is measured as a screen for potential anti-cancer activity. Selected strains with alterations in DNA damage repair or cell cycle control were exposed to compounds and growth inhibition was measured relative to vehicle treated controls. The strain used in this assay is mgt1

Row | Structure (SMILES) | growth inhibition (at 1.2 µM) | growth inhibition (at 3.7 µM) | growth inhibition (at 11.0 µM) | growth inhibition (at 33.0 µM) | growth inhibition (at 100.0 µM)
1 | O=C(O)c1ccccc1.[Ag] | 98% (active) | 101% (active) | 99% (active) | 99% (active) | 99% (active)
2 | CC(=O)[C@]1(O)Cc2c(O)c3c(c(O)c2[C@@H](OC2CC(N)C(O)C(C)O2)C1)C(=O)c1c(OCc2ccccc2)cccc1C3=O (stereo not given in full) | -2% | 8% | 5% | 14% | 43%
3 | Clc1c(Cl)c(Cl)c2n[nH]nc2c1Cl | -23% | -12% | -5% | 6% | 86% (active)
4 | Cc1cc(Cl)nc2nc(Cl)c(N)cc12 | -14% | -12% | -9% | 20% | 87% (active)
5 | Cc1cc(C)c(N2C(=O)CC(Sc3ccccc3N)C2=O)c(C)c1 (stereo not given) | -57% | -57% | -57% | -38% | -21%
6 | O=C1NC(c2c(Cl)cccc2Cl)Nc2ccccc21 (stereo not given) | -14% | -9% | 5% | 63% | 96% (active)
7 | N#CC(=S)Nc1cccc(Cl)c1 | 2% | 15% | 24% | 42% | 76% (active)
8 | Cc1ccc2c(ccc(/C=C/c3ccc(O)c4ncccc34)[n+]2C)c1 | 8% | 40% | 84% (active) | 95% (active) | 82% (active)
